Data on 42 compounds can be found in PubChem BioAssay AID504706 (National Center for Advancing Translational Sciences (NCATS), 2011).

About 200 (0.062%) of roughly 320,000 compounds were called active. Not shown: some 6% with an inconclusive outcome. Calls come from the whole dose curve; as a rule, active = well fitted activation curve with a large enough effect; inconclusive = small, poorly fitted or top-dose-only effect; inactive = no such curve, though single readings can be large or run the other way. This excerpt belongs to a sample that is enriched for actives.
Potency is the fitted concentration of half-maximal effect.

The nature of the assay: qHTS assay for re-activators of p53 using a Luc reporter. For activity change, positive = activation: % of control where 0% means no effect. Note: nearly all actives have a fitted effect of over 45% in size. Conditions: H1299 p53-A138V BP100-luciferase reporter, luminescence, 24 h; series mostly up to 92.2 µM; activity change, positive = activation: at the top concentration. The text has this: The p53 tumor suppressor plays a key role in suppression of tumorigenesis and in human carcinogenesis. It is frequently found inactivated in human cancers, mainly by point mutation. These point mutations are found in a wide variety of human cancers and a majority of them affect the DNA binding domain of the protein. The point mutations either alter native p53 conformation or abolish DNA contact. Additionally, cancer cells with p53 mutations are more resistant to chemo-radiation therapies. In order to find activators to reactivate this important protein, a cell-based screen for p53-dependent luciferase-reporter expression was developed. A p53-null H1299 lung cancer cell line was stably co-transfected with a temperature sensitive p53 mutant, p53-A138V, and a p53-responsive BP100-luciferase reporter. This cell model has previously been characterized in a gene chip profiling experiment for p53 activation. By lowering the culture temperature from 37 deg C (mutant p53 conformation) to 32 deg C (w.t. p53 conformation), a 30-60 fold increase in activation of luciferase activity is observed. At assay temperate, 37 deg C, basal reporter expression is very low and after the addition of detection reagent, a luminescent read-out is carried out. NIH Chemical Genomics Center [NCGC] NIH Molecular Libraries Probe Production Centers Network [MLPCN] MLPCN Grant: DA031088-01A1 Assay Provider (PI): Yi Sung, University of Michigan at Ann Arbor
5ul of 1000 cells per well are dispensed in all wells except column 4, into white solid-bottom TC-treated Kalypsys plates. The cells are kept in Opti-MEM and supplemented with 10% FBS and dispensed using a Multidrop (Thermo). Then using the Kalypsys pin-tool, 23nl of compounds are pinned. The compounds are starting concentration at 10mM, with 1:5 dilution, 4 points, and the control compound nocodazole is pinned in column 1 at 25mM, 1:3 dilution, in duplicate, 25mM nocodazole is pinned in column 2. Please note, all concentrations are working concentrations. 5ul of 1pM purified luciferase enzyme is dispensed using the Kalypsys dispenser in column 4. Plates are incubated for 24 hrs at 37 deg C, 5% CO2, and 95% humidity. Then 4ul of the detection reagent Amplite (ABD Bioquest) is added using the Kalypsys dispenser. Plates are incubated for 10 min at ambient room temperature and are then read on the ViewLux (Perkin Elmer) using a clear filter for a luminescent read-out.
Background: Quantitative high-throughput screening tests each substance at several concentrations.
For `CCCCNS(=O)(=O)CCNCc1ccccc1OC`, the “activity change, positive = activation” value was -5.63% (inactive). Still for that read-out and setting: under `O=C1OC[C@@H]2CCCN2C(=O)[C@H](CC(=O)N(CCO)Cc2ccccc2)C/C=C\CC[C@@H]1Cc1ccc(F)cc1` stands 5.47% (inactive). Same read-out and setting: the value for `O=C(Nc1cccnc1Cl)c1cc(-c2ccccc2O)on1` was 23.1% (inactive); that for `CC(=O)C[C@H](O)CC(=O)[C@@H]1OC(=O)[C@@H](C)C/C=C\Cc2ccccc21` was -0.871% (inactive); that for `O=C(CCc1ccc(S(=O)(=O)N2CCOCC2)cc1)OCC(=O)c1ccc(Br)cc1` was -1.37% (inactive). Still for that read-out and setting: the value for `Cc1ccc(NC(=O)C2CCC(C(C)(C)C)CC2)cc1S(=O)(=O)N1CCOCC1` (configuration not stated) was 11.4% (inactive). Take `O=C(O)/C=C/c1ccc2c(c1)OCCO2`: the “activity change, positive = activation” value was 1.53% (inactive). On the same count and under the same terms, under `C[C@@H]1CN([C@H](C)CO)C(=O)c2cc(NC(=O)NC3CCCCC3)ccc2O[C@H]1CN(C)S(C)(=O)=O` stands 2.47% (inactive). Same read-out and setting: under `COc1ccc(Br)cc1CN(C)C(=O)C1CC(=O)N(C2CCCC2)C1` (configuration not stated) stands -4.98% (inactive); under `C=CCC[C@H](Cc1ccc(F)cc1)C(=O)OC[C@@H](Cc1c[nH]c2ccccc12)NC(=O)[C@H](CC=C)CC(=O)N[C@H](CO)Cc1ccccc1`, -2.92% (inactive). On the same count and under the same terms, under `Cc1ccc(NC(=O)c2cc(-c3ccccc3O)n[nH]2)cc1C` stands -0.764% (inactive); under `COC(=O)c1ccc(CNC(=O)c2ccc(S(=O)(=O)N3CCCCCC3)cc2)cc1`, -2% (inactive).

Consider `COc1ccc2[nH]c3c(c2c1)CCN1C(=O)C(CC(=O)NCc2cccc(C(F)(F)F)c2)C[C@H](C(=O)N2CCOCC2)[C@@]31C` (some centres not stated), for which the “activity change, positive = activation” value was -2.15% (inactive).

Consider `COc1ccc2nc3n(c(=O)c2c1)-c1cc(C)ccc1C(=O)NC3Cc1ccc(O)cc1` (configuration not stated), for which the “activity change, positive = activation” value is 3.32% (inactive). For `CC[C@]12c3[nH]c4ccc(Cl)cc4c3CCN1C(=O)[C@@H](CC(=O)NCCCOC)C[C@@H]2C(=O)N1CCN(C(=O)c2ccco2)CC1`, the “activity change, positive = activation” value was -3.84% (inactive).

In the case of `CC(=C/c1ccccc1)/C=N/NC(=O)c1cc(C)oc1C`, the Potency was 11.2 µM (active).

`CN(C)C(=O)CCc1ccc2c3c([nH]c2c1)[C@]1(C)[C@@H](C(=O)N2CCOCC2)C[C@H](CC(=O)NCCc2ccccn2)C(=O)N1CC3`: the “activity change, positive = activation” value was 21.2% (inactive).

Turning to `O=C(N/N=C/c1ccc(Cl)c(Cl)c1)c1ccc2nc[nH]c2c1`, the “activity change, positive = activation” value was 13.3% (inactive). Consider `COc1cccc(/C(C)=N/Nc2ncc(Cl)cc2Cl)c1`, for which the Potency is 5.01 µM (active).

On to `CC(C)N(C(=O)[C@H]1C[C@H](CC(=O)NCCC2=CCCCC2)C(=O)N2CCc3c([nH]c4cc(CCC(=O)N(C)C)ccc34)[C@]12C)C(C)C`, for which the “activity change, positive = activation” value is -2.05% (inactive). Same read-out and setting: under `CC[C@]12c3[nH]c4cc(CCC(=O)N(C)C)ccc4c3CCN1C(=O)[C@@H](CC(=O)NCC13CC4CC(CC(C4)C1)C3)C[C@@H]2C(=O)N1CCN(C(=O)C2CC2)CC1` stands 7.54% (inactive). Take `CC(=O)Nc1ccc(NC(=S)NC(=O)/C=C/c2ccccc2)cc1`: the “activity change, positive = activation” value is 1.32% (inactive). For the compound `Cc1ccc(S(=O)(=O)N2C[C@@H]3CCCC[C@@H]3[C@@H](C)[C@H]2c2cn(Cc3ccccc3)c3ccc(F)cc23)cc1`, the “activity change, positive = activation” value was 10% (inactive).

Regarding `Cn1c(-c2ccc(C(F)(F)F)cc2)cc2onc(-c3ccccc3)c2c1=O`, the Potency was 22.4 µM (active).

`CC[C@]12c3[nH]c4ccc(Cl)cc4c3CCN1C(=O)[C@@H](CC(=O)NCCCOC)C[C@@H]2C(=O)N1CCN(C(=O)C2CC2)CC1`: the “activity change, positive = activation” value was 1.51% (inactive). For the compound `O=C(NCCc1ccccc1)c1ccc2c(c1)N(Cc1ccccc1)CCS2`, the “activity change, positive = activation” value is 8.11% (inactive). Still for that read-out and setting: the value for `CSc1ccc(/C=N\NC(=O)CC(=O)NC(C)C)cc1` was 1.21% (inactive); that for `COc1cc2c(-c3ccc4c(c3)OCO4)c(-c3ccsc3)oc(=O)c2cc1OC` was 2.64% (inactive). On the same count and under the same terms, the value for `COc1ccccc1C(=O)Nc1ccc(C)c(S(=O)(=O)N2CCCCC2)c1` was -8.11% (inactive). Take `CC[C@@H]1CCCCc2ccccc2[C@@H](C(=O)C[C@H](O)CC(C)=O)OC1=O`: the “activity change, positive = activation” value was -0.71% (inactive). The same measure, in the same setting: under `COc1cc(OC)cc(C(=O)NC(C(=O)N2CCC2)C(C)C)c1` (configuration not stated) stands -1.81% (inactive); under `CC1(C)CC[C@@]2(C(=O)O)C(C1)C1=CCC3[C@@]4(C)CC[C@H](O)C(C)(C)C4CC[C@@]3(C)[C@]1(C)C[C@H]2O` (some centres not stated), -3.51% (inactive); under `CN1C(=O)[C@H]2[C@@H](/C=C/c3ccccc3)N3C(=O)CN(Cc4ccc(-c5ccccc5)cc4)C(=O)[C@@]3(C)[C@H]2C1=O`, 0.747% (inactive). Regarding `C[C@@H]1CN([C@@H](C)CO)C(=O)c2cccc(NS(=O)(=O)c3ccc(F)cc3)c2O[C@H]1CN(C)C(=O)NC1CCCCC1`, the “activity change, positive = activation” value was -3.42% (inactive). On to `CCN(C(=O)COC(=O)CCC(=O)c1cccs1)C1CCCCC1`, for which the “activity change, positive = activation” value was -2.62% (inactive). Still for that read-out and setting: under `O=C(Nc1ccc(N2CCOCC2)cc1)c1cccc(S(=O)(=O)N2CCOCC2)c1` stands -1.76% (inactive); under `CCCCNC(=O)C(C)N(CCN(C)C)C(=O)CCCCCN1C(=O)NC(c2ccc(Cl)cc2)C(C(=O)OCc2ccccc2)=C1C` (configuration not stated), -8.52% (inactive). As for `CC[C@]12c3[nH]c4cc(CCC(=O)N(C)C)ccc4c3CCN1C(=O)[C@@H](CC(=O)NCCCn1ccnc1)C[C@@H]2C(=O)N1CCN(C(=O)C2CC2)CC1`, the “activity change, positive = activation” value was -3.3% (inactive). `O=C(/C=C/c1ccc2c(c1)OCCO2)c1ccc(O)cc1`: the Potency is 22.4 µM (active).

In the case of `CC[C@]12c3[nH]c4cc(CCC(=O)N(C)C)ccc4c3CCN1C(=O)[C@@H](CC(=O)NCCCN(C)C)C[C@@H]2C(=O)N1CCN(C(=O)c2ccco2)CC1`, the “activity change, positive = activation” value was -0.34% (inactive). `CC1CCN(C(=O)CCNC(=O)c2ccccc2)CC1`: the “activity change, positive = activation” value is 19.5% (inactive). Still for that read-out and setting: the value for `CC(=O)Nc1ccc(S(=O)(=O)Nc2ccc(N3CCCCC3)cc2)cc1` was 7.31% (inactive).
